# Measurements taken from ChEMBL document CHEMBL2218924, “A broad activity screen in support of a chemogenomic map for kinase signalling research and drug discovery” (Biochem J, 2013).
# Tests used:
# [1] = target: Tyrosine-protein kinase SYK (Homo sapiens) (UniProt P43405); conditions: at 10 µM
# [2] = target: T1, Mitogen-activated protein kinase kinase kinase 7 (Homo sapiens) (UniProt O43318); conditions: at 1 µM
# T1 sequence (whole entry): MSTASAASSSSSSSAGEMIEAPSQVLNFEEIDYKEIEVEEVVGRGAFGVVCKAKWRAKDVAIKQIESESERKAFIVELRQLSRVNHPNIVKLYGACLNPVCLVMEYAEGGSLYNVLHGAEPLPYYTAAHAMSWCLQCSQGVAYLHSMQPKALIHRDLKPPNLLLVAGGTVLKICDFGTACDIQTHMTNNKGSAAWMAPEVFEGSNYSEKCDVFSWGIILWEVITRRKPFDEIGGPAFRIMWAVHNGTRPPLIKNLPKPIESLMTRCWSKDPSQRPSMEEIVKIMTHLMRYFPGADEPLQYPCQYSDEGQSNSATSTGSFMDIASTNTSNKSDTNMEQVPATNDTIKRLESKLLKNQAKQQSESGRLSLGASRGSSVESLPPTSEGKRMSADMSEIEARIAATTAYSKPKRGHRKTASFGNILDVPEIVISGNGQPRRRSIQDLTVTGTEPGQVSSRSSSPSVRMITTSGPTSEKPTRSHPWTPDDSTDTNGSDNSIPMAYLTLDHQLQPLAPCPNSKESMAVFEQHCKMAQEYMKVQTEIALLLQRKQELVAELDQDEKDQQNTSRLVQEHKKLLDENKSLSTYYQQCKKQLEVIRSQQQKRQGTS
# [3] = target: T1, Mitogen-activated protein kinase kinase kinase 7 (Homo sapiens); conditions: at 10 µM
# [4] = target: T2, Serine/threonine-protein kinase TAO1 (Homo sapiens) (UniProt Q7L7X3); conditions: at 1 µM
# T2 sequence (whole entry): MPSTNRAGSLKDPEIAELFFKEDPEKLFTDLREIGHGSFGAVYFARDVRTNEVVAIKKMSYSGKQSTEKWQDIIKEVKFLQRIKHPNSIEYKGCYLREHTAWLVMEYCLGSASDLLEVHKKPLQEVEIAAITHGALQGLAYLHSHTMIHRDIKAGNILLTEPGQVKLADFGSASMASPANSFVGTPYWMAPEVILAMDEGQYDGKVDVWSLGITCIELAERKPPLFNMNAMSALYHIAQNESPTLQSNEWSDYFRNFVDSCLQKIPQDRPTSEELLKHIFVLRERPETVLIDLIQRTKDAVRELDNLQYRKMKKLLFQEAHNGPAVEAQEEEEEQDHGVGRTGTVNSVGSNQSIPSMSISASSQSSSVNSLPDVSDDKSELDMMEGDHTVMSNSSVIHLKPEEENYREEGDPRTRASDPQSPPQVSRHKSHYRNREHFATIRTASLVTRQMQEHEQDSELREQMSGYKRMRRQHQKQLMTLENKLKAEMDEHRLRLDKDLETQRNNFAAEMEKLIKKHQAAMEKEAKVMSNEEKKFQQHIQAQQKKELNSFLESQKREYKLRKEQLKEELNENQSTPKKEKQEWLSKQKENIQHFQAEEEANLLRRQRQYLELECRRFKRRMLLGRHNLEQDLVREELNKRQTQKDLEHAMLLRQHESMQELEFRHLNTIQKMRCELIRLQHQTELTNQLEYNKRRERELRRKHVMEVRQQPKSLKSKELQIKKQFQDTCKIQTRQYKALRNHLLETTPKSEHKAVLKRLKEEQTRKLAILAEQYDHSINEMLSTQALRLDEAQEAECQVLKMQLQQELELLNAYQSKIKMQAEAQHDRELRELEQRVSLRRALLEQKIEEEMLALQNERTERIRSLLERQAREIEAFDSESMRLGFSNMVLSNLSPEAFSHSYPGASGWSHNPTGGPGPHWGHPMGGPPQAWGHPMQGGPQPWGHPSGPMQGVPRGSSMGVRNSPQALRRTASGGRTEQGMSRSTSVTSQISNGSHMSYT
# [5] = target: T2, Serine/threonine-protein kinase TAO1 (Homo sapiens); conditions: at 10 µM
# [6] = target: T3, Serine/threonine-protein kinase TAO2 (Homo sapiens) (UniProt Q9UL54); conditions: at 1 µM
# T3 sequence (whole entry): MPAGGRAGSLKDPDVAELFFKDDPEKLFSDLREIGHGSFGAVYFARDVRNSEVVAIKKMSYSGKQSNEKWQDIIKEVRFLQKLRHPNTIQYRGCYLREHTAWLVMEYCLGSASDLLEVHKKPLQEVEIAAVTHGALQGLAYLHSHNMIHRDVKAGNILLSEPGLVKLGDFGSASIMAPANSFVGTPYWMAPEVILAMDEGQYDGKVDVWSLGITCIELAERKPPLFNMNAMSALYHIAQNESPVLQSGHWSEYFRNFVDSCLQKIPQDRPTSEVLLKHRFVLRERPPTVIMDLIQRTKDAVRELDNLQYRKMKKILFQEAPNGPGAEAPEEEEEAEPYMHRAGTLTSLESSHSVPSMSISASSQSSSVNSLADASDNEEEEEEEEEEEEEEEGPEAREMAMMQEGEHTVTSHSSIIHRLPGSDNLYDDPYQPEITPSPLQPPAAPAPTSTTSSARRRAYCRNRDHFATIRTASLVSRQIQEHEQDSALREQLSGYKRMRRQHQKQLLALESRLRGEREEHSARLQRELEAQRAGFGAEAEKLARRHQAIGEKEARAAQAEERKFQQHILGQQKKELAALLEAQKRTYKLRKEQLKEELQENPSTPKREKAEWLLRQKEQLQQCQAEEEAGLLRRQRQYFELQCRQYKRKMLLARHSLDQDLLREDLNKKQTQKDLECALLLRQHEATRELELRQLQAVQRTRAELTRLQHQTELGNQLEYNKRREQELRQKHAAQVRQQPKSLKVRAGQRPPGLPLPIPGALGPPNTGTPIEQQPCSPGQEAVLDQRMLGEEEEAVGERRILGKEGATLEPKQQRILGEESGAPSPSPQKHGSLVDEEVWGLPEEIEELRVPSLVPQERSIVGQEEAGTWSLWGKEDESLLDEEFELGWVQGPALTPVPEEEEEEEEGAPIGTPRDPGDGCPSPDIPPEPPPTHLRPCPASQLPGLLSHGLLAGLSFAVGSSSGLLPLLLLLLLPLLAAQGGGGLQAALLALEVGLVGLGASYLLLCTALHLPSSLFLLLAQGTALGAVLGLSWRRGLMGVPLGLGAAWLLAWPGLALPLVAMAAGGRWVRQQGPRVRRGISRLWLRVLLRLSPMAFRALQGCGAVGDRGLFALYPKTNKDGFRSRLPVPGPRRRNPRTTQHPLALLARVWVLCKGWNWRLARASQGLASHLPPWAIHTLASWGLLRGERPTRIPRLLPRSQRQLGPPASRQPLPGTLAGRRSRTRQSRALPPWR
# [7] = target: T3, Serine/threonine-protein kinase TAO2 (Homo sapiens); conditions: at 10 µM
# [8] = target: T4, Serine/threonine-protein kinase TAO3 (Homo sapiens) (UniProt Q9H2K8); conditions: at 1 µM
# T4 sequence (whole entry): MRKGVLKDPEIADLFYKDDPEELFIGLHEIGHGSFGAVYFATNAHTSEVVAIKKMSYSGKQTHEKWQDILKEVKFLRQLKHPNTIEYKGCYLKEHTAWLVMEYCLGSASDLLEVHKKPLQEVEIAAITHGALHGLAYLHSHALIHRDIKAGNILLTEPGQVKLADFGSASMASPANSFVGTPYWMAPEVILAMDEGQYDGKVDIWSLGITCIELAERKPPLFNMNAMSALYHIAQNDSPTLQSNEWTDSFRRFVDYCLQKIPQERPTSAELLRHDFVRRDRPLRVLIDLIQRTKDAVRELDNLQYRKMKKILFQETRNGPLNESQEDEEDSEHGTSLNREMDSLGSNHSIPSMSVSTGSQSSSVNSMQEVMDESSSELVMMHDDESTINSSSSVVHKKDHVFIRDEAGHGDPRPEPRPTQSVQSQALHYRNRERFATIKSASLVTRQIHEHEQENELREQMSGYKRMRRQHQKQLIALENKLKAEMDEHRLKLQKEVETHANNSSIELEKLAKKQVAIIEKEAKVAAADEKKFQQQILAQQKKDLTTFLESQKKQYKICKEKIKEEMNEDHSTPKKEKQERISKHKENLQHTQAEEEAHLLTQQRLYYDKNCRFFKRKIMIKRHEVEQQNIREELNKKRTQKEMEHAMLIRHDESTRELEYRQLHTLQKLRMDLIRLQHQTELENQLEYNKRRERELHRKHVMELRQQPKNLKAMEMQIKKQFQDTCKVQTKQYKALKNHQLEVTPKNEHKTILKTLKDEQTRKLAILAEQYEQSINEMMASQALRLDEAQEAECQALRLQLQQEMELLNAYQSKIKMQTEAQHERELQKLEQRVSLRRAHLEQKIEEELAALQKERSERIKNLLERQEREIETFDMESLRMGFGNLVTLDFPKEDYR
# [9] = target: T4, Serine/threonine-protein kinase TAO3 (Homo sapiens); conditions: at 10 µM
# [10] = target: T5, Serine/threonine-protein kinase TBK1 (Homo sapiens) (UniProt Q9UHD2); conditions: at 1 µM
# T5 sequence (whole entry): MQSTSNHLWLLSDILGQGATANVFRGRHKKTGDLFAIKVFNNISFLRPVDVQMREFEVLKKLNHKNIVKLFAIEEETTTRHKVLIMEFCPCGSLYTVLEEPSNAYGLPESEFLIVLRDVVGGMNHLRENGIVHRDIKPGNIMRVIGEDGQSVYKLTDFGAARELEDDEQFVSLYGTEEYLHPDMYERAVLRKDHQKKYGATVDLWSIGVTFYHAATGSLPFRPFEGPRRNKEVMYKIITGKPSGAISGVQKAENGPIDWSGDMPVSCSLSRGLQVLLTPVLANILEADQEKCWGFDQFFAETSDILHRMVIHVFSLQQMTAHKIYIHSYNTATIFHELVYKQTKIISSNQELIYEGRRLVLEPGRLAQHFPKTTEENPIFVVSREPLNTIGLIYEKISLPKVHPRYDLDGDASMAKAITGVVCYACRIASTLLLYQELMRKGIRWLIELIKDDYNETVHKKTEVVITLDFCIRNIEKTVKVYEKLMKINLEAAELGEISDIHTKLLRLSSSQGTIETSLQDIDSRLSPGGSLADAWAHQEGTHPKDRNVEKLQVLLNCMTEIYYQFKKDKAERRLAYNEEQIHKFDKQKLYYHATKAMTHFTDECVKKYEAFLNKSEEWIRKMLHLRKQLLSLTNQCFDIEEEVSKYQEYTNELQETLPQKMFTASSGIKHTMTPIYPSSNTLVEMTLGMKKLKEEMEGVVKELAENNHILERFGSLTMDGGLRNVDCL
compound,measurement,setting,value
CC(C)c1nn(-c2c(Cl)cccc2Cl)c2nc(Cc3ccc(OCCO)cc3)[nH]c(=O)c12,residual activity,[1],96%
same,residual activity,[2],97%
same,residual activity,[3],63%
same,residual activity,[4],61%
same,residual activity,[5],13%
same,residual activity,[6],84%
same,residual activity,[7],22%
same,residual activity,[8],55%
same,residual activity,[9],9%
same,residual activity,[10],82%
